The entries come from a sample that favours hits as a whole.
Pf Dd2 inh: qHTS Primary assay for Inhibitors of Plasmodium falciparum Dd2 growth in vitro; Potency, µM (highest dose often 28.9 µM), hits mostly inhibitors; 4.3% of 120,000 active; P. falciparum Dd2 growth, SYBR Green, 72 h; active = well fitted inhibition curve with a large enough effect; also: nearly all actives have a fitted effect of over 65% in size
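Infected erythrocytes (Dd2, 0.3% parasitemia, 2.5% hematocrit final) are added to compound in RPMI-1640/Albumax II medium, grown 72 h at 37C in low oxygen, then lysed with saponin/Triton-X containing SYBR Green and read by fluorescence.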
Large screens that a line does not name were inactive; ! = a repeat was not active.

CCN(CC)C(=O)CCc1c(C)nn(-c2ccccc2)c1Oc1ccccc1	Pf Dd2 inh 10µM
CS(=O)(=O)N1CCCN(C(=O)C2CC2)c2ccccc21	none
COCCN1C(=O)c2ccccc2C(C(=O)Nc2ccc(NC(C)=O)cc2)C12CCCCC2 (centres undefined)	none
CCOc1ccc(CN2C(=O)C3(CCOCC3)CC2c2nnnn2C(C)(C)C)cc1 (centres undefined)	none
Cc1cccc(-c2nc3cnccn3c2NCCC(=O)NCc2ccc(F)c(Cl)c2)c1	none
CN1CCN(c2nc3c(c(=O)[nH]2)CCN(Cc2cccn2C)CC3)CC1	none
O=C(c1cc(F)ccc1Cl)N1CCC2(CC1)CC(O)CCO2 (centres undefined)	none
CCOc1ccc(C(=O)Nc2c(C(=O)c3ccccc3)oc3ccccc23)cc1	none
CCOC(=O)Cn1c(=O)n(-c2cccc(Cl)c2)c2nc(-c3ccccc3Cl)nc(C(N)=O)c21	Pf Dd2 inh 10µM
CCc1noc(-c2cn(C3CCN(C(=O)c4ccc(Cl)s4)C3)nn2)n1 (centres undefined)	none
COc1cccc(NC(=O)c2cc3c(N4CCSCC4)nc(C)cn3n2)c1	none
COc1cc(C2c3c(-c4ccccc4O)n[nH]c3C(=O)N2CCO)ccc1OCC(C)C (centres undefined)	Pf Dd2 inh 10µM
COC[C@@H]1CN(C(=O)c2ccn[nH]2)C[C@H]1c1ccncc1	none
COc1ccc(C(=O)NCCn2cc(SCC(=O)Nc3ccc(F)cc3)c3ccccc32)cc1	none
CCc1ccc(S(=O)(=O)c2cn(C)c3cc(N4CCCC4)c(F)cc3c2=O)cc1	none
COCCNC(=O)[C@H]1C[C@H](Oc2cccnc2)CN1C(=O)NCc1ccc(C)cc1	none
Cc1cnc(CCNS(=O)(=O)c2cn(C)cn2)n1C1CC1	none
Cc1ccc(CN2CCCCCNC(=O)CC2c2ccccc2)o1 (centres undefined)	none
COc1cccc(-c2nc(N3CCOCC3)cc3c2CN(CC(F)(F)F)C3=O)c1OC	none
COc1cc(OC)cc(OCc2nc3c(n2Cc2ccccc2)C(=O)N(Cc2cccc(Cl)c2)CCN3)c1	Pf Dd2 inh 7.9µM
CC(C)N1CCC(CC(=O)N2CCn3nc(Cc4ccccc4)cc3C2)CC1	Pf Dd2 inh 10µM
O=C(Nc1ccccc1)N1CCC(Oc2ccccc2-c2nc(-c3ccccc3)no2)C1 (centres undefined)	none
O=C1CCN(Cc2ccccc2)CCOCCN1	none
COc1cc(CN2CCN(Cc3ccc(-n4cccn4)cc3C)CC2CCO)cc(OC)c1 (centres undefined)	none
COc1ccc(-c2nc(C(C)C)nc3c2CCN(C(=O)Nc2ccc(Cl)cc2)CC3)cc1	none
COCCOC1CCOC2(CCN(C(=O)Nc3cccc(F)c3)CC2)C1 (centres undefined)	none
COc1ccc(-c2cc3c(ccn3C)c(C(=O)NCCc3cnc[nH]3)n2)cn1	none
CN(C)C(=O)[C@@H]1CN(Cc2cccnc2)C[C@H]1CO	none
COCCN1C(=O)c2ccccc2C(C(=O)Nc2cc(C)ccc2OC)C12CCCCC2 (centres undefined)	Pf Dd2 inh 10µM
CNC(=O)[C@H]1C[C@H](Oc2cccnc2)CN1C(=O)Cc1cccc(C)c1	none
COc1ccc(-c2[nH]nc3ncc(-c4ccccc4O)nc23)c(C)c1	none
COc1ccc(-n2nc(C(=O)NCc3ccc(F)cc3)c3c4ccccc4n(C)c3c2=O)cc1	none
COCCNS(=O)(=O)c1cc(C(=O)O)cc(-c2cccc3cccnc23)c1	none
Cc1cc(CN2C[C@H](NC(=O)CNS(C)(=O)=O)[C@@H](C3CC3)C2)on1	none
COCc1nc(C2CCNC2)no1 (centres undefined)	none
O=[S+]1([O-])NCC2(CCN(Cc3ccc(F)cc3)C2)Nc2ccccc21 (centres undefined)	none
CCOC(=O)c1ccc(N2C(=O)c3n[nH]c(-c4cccs4)c3C2c2ccc(C(C)(C)C)cc2)cc1 (centres undefined)	Pf Dd2 inh 7.08µM
CCOc1ccc(NC(=O)Cn2cc(C(=O)c3ccco3)c3ccccc32)cc1	none
Cc1ccc(NC(=O)Cn2cc(C(=O)C3CC3)c3ccccc32)cc1C	none
COC(=O)N1CCC2(C1)C(=O)N(CCc1ccccc1)c1ccccc12 (centres undefined)	Pf Dd2 inh 12.6µM!
Cc1ccc(C(=O)Nc2cc(-c3cn4cccnc4n3)ccc2C)cc1C	none
COc1cccc(-c2cc3c(ccn3C)c(C(=O)NCc3c(C)cc(C)[nH]c3=O)n2)c1	Pf Dd2 inh 10µM
Cn1nccc1CCC(=O)N[C@@H]1CCOC[C@H]1Oc1ccccn1	none
O=c1cc(-c2ccccc2)c2ccc3c(c2o1)CN(Cc1ccccc1)CO3	Pf Dd2 inh 1µM
CCOC(=O)c1nc(Nc2ccccc2C)c2ccccc2n1	none
CCS(=O)(=O)Nc1ccc(C2(C(=O)NCc3ccc(C)cc3)CCC2)cc1	none
COc1ccc(C(=O)NCCSc2c(C)[nH]c3ccccc23)cc1	none

Compound activity as filed in PubChem BioAssay.
